This passage reports Inhibition results from ChEMBL document CHEMBL4513146, “CO-ADD screening of Karazin Kharkiv National University (Ukraine) compounds”.

Entries with a potency or affinity are not part of this list.

This experiment relates to Staphylococcus aureus. The following applies: Concentration 32 ug.mL-1;; ASSAY_TEST Inhibition of Bacterial Growth; detection method Absorption (OD600); MEDIA CAMHB; plate type 384well; NBS; CORNING #3640; time 18 hr.
By Inhibition is commonly meant the change of the read-out against control, counted positive when it falls. For `Cc1ccc(Cl)cc1NC(=O)CSc1nnc2c(=O)n(-c3ccccc3)ccn12`, the Inhibition worked out at 7.91%.

Take `O=C(CSc1nc2ccccc2n2c(-c3ccccc3)nnc12)Nc1ccc(Br)cc1`: the Inhibition was 12.1%.

Consider `CCOc1ccc(-n2ccn3c(SCC(=O)Nc4cccc(Cl)c4)nnc3c2=O)cc1`, for which the Inhibition was -0.75%. Then `CCc1ccc(NC(=O)Cn2nc3c4cc(-c5ccc(C)c(C)c5)nn4ccn3c2=O)cc1`, with 1.77%. With `O=S(=O)(c1ccc2nncn2c1)N(Cc1ccccc1F)c1ccc2c(c1)OCCO2` the figure was 5.05%; with `CC(C)CCn1c(=O)c2sccc2n2c(=O)n(CC(N)=O)nc12`, 1.13%. Then `COc1ccc(Cl)cc1NC(=O)Cn1nc2c(Sc3ccc(C)cc3C)nccn2c1=O`, with -3.15%; and `O=C(CSc1nnc2c(=O)n(-c3ccccc3)ccn12)Nc1cccc(F)c1`, with 13%; and `COc1cccc(-n2ccn3c(=O)n(Cc4ccc([N+](=O)[O-])cc4)nc3c2=O)c1`, with 7.57%. Take `COc1ccc(NC(=O)Cn2nc3ccc(SC(C)(C)C)nn3c2=O)cc1OC`: the Inhibition stood at 4.97%. Then `Cc1ccc(NC(=O)Cn2nc3ccc(C(=O)NCc4ccccc4)cn3c2=O)c(Br)c1`, with -7.88%. Then `O=C(Cn1nc2c(N3CCOCC3)nccn2c1=O)Nc1ccccc1Br`, with 17.91%.

On to `COc1ccc(CNC(=O)Cn2nc3c(Sc4ccc(C)cc4C)nccn3c2=O)cc1`, for which the Inhibition is given as 6.57%. With `O=S(=O)(c1ccc2nncn2c1)N(Cc1ccccc1F)c1cccc(F)c1`, the Inhibition is on record as -5.69%. Then `Cc1cc2nn(CC(=O)N3CCOCC3)c(=O)n2c(Nc2ccc(C)c(F)c2)n1`, with 15.64%; and `COC(=O)c1ccccc1NC(=O)Cn1nc2c3sc(N4CCCC4)nc3ncn2c1=O`, with 6.17%; and `COc1cc(NC(=O)CSc2nnc3c(=O)n(-c4cccc(OC)c4)ccn23)cc(OC)c1`, with 2.57%. Then `COc1cc(OC)c(NC(=O)Cn2nc3c(SC4CCCCC4)nccn3c2=O)cc1Cl`, with 7.52%.

Turning to `COc1ccc(NC(=O)CSc2nnc3c(=O)n(-c4ccccc4OC)ccn23)cc1Cl`, the Inhibition came out at 16.85%. With `Cc1ccc(NC(=O)Cn2nc3c4cc(-c5ccc(Cl)cc5)nn4ccn3c2=O)cc1F` the figure was 11.6%; with `Cc1ccc(CNC(=O)Cn2nc3ccc(SC4CCCCC4)nn3c2=O)cc1`, 11.69%. With `CCc1nnc2c(SCC(=O)Nc3ccc(Br)cc3)nc3ccccc3n12` the figure was -16.96%; with `COc1ccc(N(Cc2ccc(F)cc2)S(=O)(=O)c2ccc3nncn3c2)cc1`, -7.56%. With `Cc1ccc(NC(=O)c2ccc3nnc(SCC(=O)Nc4ccc(F)cc4)n3c2)cc1` the figure was 14.37%; with `CC(C)CCn1c(=O)c2sccc2n2c(=O)n(CC(=O)N(C)c3ccccc3)nc12`, -2.05%. On to `COc1cccc(Oc2nccn3c(=O)n(CC(=O)Nc4ccc(C)cc4Cl)nc23)c1`, for which the Inhibition was 10.57%. With `COC(=O)c1ccc(NC(=O)Cn2nc3ccc(S(=O)(=O)C4CCCCC4)nn3c2=O)cc1` the figure was 8.6%; with `CCCCOc1ccc(-c2cc3c4nnc(SCC(=O)NCc5ccccc5)n4ccn3n2)cc1`, -2.73%. Then `CCc1ccc(N(Cc2cc(F)cc(F)c2)S(=O)(=O)c2cccn3c(C)nnc23)cc1`, with -13.36%; and `Cc1cc2nn(CC(=O)Nc3ccc(F)c(F)c3)c(=O)n2c(Nc2ccc(F)c(C)c2)n1`, with 9.7%; and `COc1ccc(-c2cc3c4nn(CC(=O)Nc5ccc(C)c(F)c5)c(=O)n4ccn3n2)cc1`, with 0.97%. Consider `CCOc1ccc(C(=O)CSc2nnc3c(=O)n(-c4ccc(C)c(C)c4)ccn23)cc1`, for which the Inhibition amounted to 9.97%. Then `CCOc1ccc(-n2ccn3c(SCC(=O)Nc4ccc(C)c(C)c4)nnc3c2=O)cc1`, with -4.99%; and `O=C(CSc1nnc2c(=O)n(-c3ccc(F)cc3)ccn12)c1ccccc1Cl`, with 19.94%; and `Cc1cccc(Cn2nc3c(=O)n(-c4cccc(Cl)c4C)ccn3c2=O)c1`, with -1.78%.

In the case of `Cc1ccc(-n2ccn3c(SCC(N)=O)nnc3c2=O)cc1C`, the Inhibition is 19.3%.

As to `O=c1c2nn(Cc3cccc(F)c3)c(=O)n2ccn1-c1ccccc1`, the Inhibition is on record as -1.92%. With `O=c1c2sccc2n2c(=S)[nH]nc2n1CC1CCCO1` (centres undefined) the figure was 3.07%. `COc1cccc(CN(c2cccc(F)c2)S(=O)(=O)c2ccc3nnc(C)n3c2)c1`: the Inhibition is recorded as -5.28%.
